# Measured values: PubChem BioAssay AID1030 (National Center for Advancing Translational Sciences (NCATS), 2008)
# About 16,000 (7.3%) of roughly 220,000 compounds were called active. Another 25% or so got no clear call; they are omitted. Shown is part of a subset that was picked to be rich in actives. Values without a mark were called inactive. The call rests on the fitted dose curve; in most records, active means well fitted inhibition curve with a large enough effect (not every such curve was filed as active); inconclusive means small, poorly fitted or top-dose-only effect, or another doubt; inactive means no such curve, though single readings can be large or run the other way.
# Molecular target: Aldehyde dehydrogenase 1A1 (Homo sapiens) (UniProt P00352)
# Sequence (P00352 whole entry, looked up): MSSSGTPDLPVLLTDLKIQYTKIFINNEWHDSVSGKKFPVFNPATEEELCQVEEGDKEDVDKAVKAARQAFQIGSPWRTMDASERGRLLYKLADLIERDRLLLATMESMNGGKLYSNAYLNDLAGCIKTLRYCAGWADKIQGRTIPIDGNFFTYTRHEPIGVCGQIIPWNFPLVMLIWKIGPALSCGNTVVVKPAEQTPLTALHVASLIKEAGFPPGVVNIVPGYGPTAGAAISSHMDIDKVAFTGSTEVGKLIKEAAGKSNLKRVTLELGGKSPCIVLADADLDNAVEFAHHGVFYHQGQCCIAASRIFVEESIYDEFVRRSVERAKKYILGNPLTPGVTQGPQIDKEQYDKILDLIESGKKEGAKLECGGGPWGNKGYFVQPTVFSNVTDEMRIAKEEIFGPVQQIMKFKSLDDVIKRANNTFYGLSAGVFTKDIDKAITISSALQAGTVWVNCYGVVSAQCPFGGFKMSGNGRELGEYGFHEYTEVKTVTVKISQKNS
# Assay: qHTS Assay for Inhibitors of Aldehyde Dehydrogenase 1 (ALDH1A1);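 on activity, negative = inhibition: plate controls were no enzyme wells and a reference inhibitor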
# Settings: Purified ALDH1A1, NADH fluorescence, propionaldehyde substrate; series mostly up to 75.3 µM; activity, negative = inhibition: at the top concentration
# Potency means the concentration at half of the fitted maximal effect.
Compound,"activity, negative = inhibition [%]",Potency
Cc1c(NC(=O)Nc2ccccc2)cccc1[N+](=O)[O-],-4.7,–
CCNS(=O)(=O)c1ccc(NC(=O)Nc2cccc(OC)c2)cc1,-8.67,–
COC(=O)CCC(=O)N1CCCC(CO)(Cc2ccccc2)C1 (centres undefined),1.8,–
Cn1c(=O)c2c(nc(SCCNS(=O)(=O)c3ccccc3)n2C)n(C)c1=O,-4.35,–
O=C(c1ccc(Cl)c([N+](=O)[O-])c1)N1CCN(c2ccccc2)CC1,1.09,–
CN1CCN(S(=O)(=O)c2cccc(C(=O)O)c2)CC1,5.17,–
N#CC1=C(N)N(c2ccc(F)cc2)C(=O)C1,–,22.4 µM (active)
O=c1ccn([C@@H]2O[C@H](COP(=O)(O)OP(=O)(O)OP(=O)(O)O)[C@@H](O)[C@H]2O)c(=O)[nH]1,6.39,–
COc1cccc2cc(/C(C)=N/NC(=O)c3ccco3)oc12,-2.36,–
Cn1c(=O)[nH]c(=O)c2c1nc(Br)n2CCCCSc1nc2ccccc2o1,-7.93,–
Cc1csc(SCC(=O)Nc2sccc2C#N)n1,-1.71,–
CCOC(=O)C1Sc2[nH]c(=O)sc2C(c2ccc(Cl)cc2)C1C(=O)OCC (centres undefined),–,11.2 µM (active)
C=CCn1c2ccccc2c2nnc(SC(CC)C(=O)Nc3nc(C)c(C(=O)OCC)s3)nc21 (centres undefined),-8.14,–
CCCNC(=O)c1c(Cl)cnn1-c1ccc(C)cc1,0.157,–
O=C(O)C(c1ccccc1)C1(O)CCCCC1 (centres undefined),9.96,–
CCOc1ccc(NC(=O)CSc2ncnc3c2sc2ccccc23)cc1,-5.68,–
CC(=O)c1cnc(SCC(=O)O)nc1C,6.8,–
CCOC(=O)c1c(C)[nH]c(C2=NNC(=NC(C)COC)SC2)c1C (centres undefined),–,10 µM (active)
Cc1nn(Cc2ccccc2)c2c1C(c1ccccc1)C(C#N)=C(N)O2 (centres undefined),–,7.08 µM (active)
CC(C)c1nc2sc3c(c2c(=O)n1N)CC(C)(C)OC3,11.1,–
CC1(C)OC(=O)C(=CNC(CO)C(=O)O)C(=O)O1 (centres undefined),6.92,–
CCN(CC)c1ccc(/C=N/Nc2nc(C)cc(C)n2)c(O)c1,2.46,–

Compound,"activity, negative = inhibition [%]",Potency
O=C(c1ccc(F)cc1)C1CCN(Cc2cn[nH]c2-c2ccccc2)CC1,-3.53,–
CCCCCC1CCC(c2nnc(SCC(C)=O)o2)CC1 (centres undefined),-4.68,–
Cn1cnnc1Sc1ccc(CN2CCN(C3CCCC3)C(CCO)C2)o1 (centres undefined),-6.89,–
Cc1ccc(NS(=O)(=O)c2cccs2)cc1S(=O)(=O)N1CCCCCC1,-8.54,–
CC/C(Cc1ccccc1)=N/NC(=O)CCn1nnc2ccccc21,-4.78,–
COc1ccc(C2OC(=O)CC2C(=O)NC(C)C)cc1 (centres undefined),–,15.8 µM (active)
Cc1ccn(CC(=O)N2N=C(C(F)F)CC2(O)C(F)F)n1 (centres undefined),8.82,–
COc1cccc(CNC(=O)Cc2csc(Nc3nc(=S)[nH]c4ccccc34)n2)c1,3.37,–
Cc1cc(Cl)ccc1NNC(=O)c1snnc1C,4.29,–
CCOC(=O)c1sc(NC(=O)CSc2ncccn2)c(C#N)c1C,–,28.2 µM (active)
Cc1noc(C)c1COc1cccc(C(=O)Nc2cccnc2)c1,12.2,–
COc1ccc(/C=N/NC(=O)c2ccncc2)cc1CN1CCCc2ccccc21,-1.8,–
Cc1[nH]n(C)c(=O)c1C(=O)c1c(-c2c(Cl)cccc2Cl)noc1C,–,8.91 µM (active)
CCCC[C@@H]1C[C@H]1C(NC(=O)c1ccco1)c1ccc(C(=O)OC)cc1 (some centres undefined),–,22.4 µM (active)
CC(=O)c1c(C)[nH]c(C(=O)OCC(=O)Nc2cc(S(=O)(=O)N3CCCCC3)ccc2C)c1C,5.1,–
Cc1cc2c(cc1C)NC(c1ccccn1)C1=C(CC(C)(C)CC1=O)N2 (centres undefined),–,14.1 µM (active)
Cc1ccnc(NC(=O)CCC(=O)N(CC(=O)NCCc2ccccc2)Cc2cccs2)c1,–,14.1 µM (active)
O=C(Cc1ccc(F)cc1)N/N=C/c1ccc2c(c1)OCO2,-2.31,–
CC(C)(C)C1CCC(=NNC(=O)c2ccc(Br)o2)CC1 (centres undefined),-0.649,–
CC(=O)c1ccc(NC(=O)CSC(=S)N2CCCC2)cc1,-1.69,–
COc1ccc(CCNC(=O)c2cc(-c3ccc4c(c3)OCO4)on2)cc1OC,8.9,–
O=C(NCC(=O)N(CC1CCCO1)C(C(=O)NC1CCCCC1)c1ccccc1)c1ccco1 (centres undefined),-5.06,–

Compound,"activity, negative = inhibition [%]",Potency
O=C(c1ccc(Cl)c(Cl)c1)N1CCCC1,2.43,–
O=C(O)c1ccc(NS(=O)(=O)c2ccc3c(c2)C(=O)c2cc(S(=O)(=O)Nc4ccc(C(=O)O)cc4)ccc2-3)cc1,-1.43,–
CCOc1ccc(N(CC(=O)OC)S(=O)(=O)c2c(C)noc2C)cc1,2.28,–
CCc1nnc(NC(=O)CSc2nc(SC)ns2)s1,3.53,–
CCCNC(=O)CN(Cc1ccccc1F)S(=O)(=O)c1ccc(C)cc1,-8.44,–
CCc1ccccc1NC(=O)c1cccs1,–,25.1 µM (active)
COc1ccc(CN(Cc2ccc(OC)cc2)C(=O)c2cccs2)cc1,–,8.91 µM (active)
O=C(CNC1CCCCC1)NCC1(c2ccccc2)CCCC1,3.69,–
Oc1ccc(N2CCN(C(=S)NCc3ccccc3)CC2)cc1,–,20 µM (active)
COc1ccc(/C=C(/CC(=O)Nc2ccc(C)cc2)c2nc3ccccc3s2)cc1,-4.33,–
CC(C)C(C)(C#N)NC(=O)CSc1nncn1-c1ccccc1 (centres undefined),2.04,–
CCOC(=O)c1ccc(COC(=O)c2cc(=O)[nH]c3ccccc23)o1,-5.02,–
CC(C)(C)NC(=O)CSC(=Nc1ccccc1F)NC#N,–,1.26 µM (active)
OC1CCCN(c2ncnc3c2nnn3Cc2c(F)cccc2Cl)C1 (centres undefined),–,7.94 µM (active)
COC(=O)C(=Nc1ccccc1)/C(C(=O)C(=O)N(C)c1ccccc1)=C(\O)c1ccc(Cl)cc1,–,25.1 µM (active)
Cc1nc(NC(=O)CN(C)S(=O)(=O)c2ccc(Cl)cc2)sc1C,3.59,–
Cc1ccccc1C1=N/C(=C/c2cccnc2)C(=O)O1,-2.62,–
CN(C)c1ccc(-n2cccc2/C=C2/SC(=Nc3ccc(F)cc3)NC2=O)cc1,-0.0028,–
Cc1cc(C)c(S(=O)(=O)N2CCOCC2)cc1C,8.64,–
OC(c1nnc(-c2ccccc2)o1)c1cccs1 (centres undefined),10.2,–
CCC(C)NC(=O)C1c2ccccc2Oc2ccccc21 (centres undefined),7.74,–
Clc1ccc(-c2ncc3ccccn23)c(Cl)c1,-5.79,–

Compound,"activity, negative = inhibition [%]",Potency
O=c1[nH]c2cccnc2n(CCNc2ncc(C(F)(F)F)cc2Cl)c1=O,-4.57,–
O=C(NNc1cc(Cl)ccc1Cl)c1cccnc1Cl,–,inactive
O=C(/C=C/c1c(Cl)cccc1Cl)NCc1ccccc1,5.21,–
O=C1NC(=Nc2ccc(Cl)cc2)SC1Cc1cccc(Cl)c1Cl (centres undefined),17.6,–
Cc1ccc(C(=O)NCC2CCCO2)o1 (centres undefined),7.91,–
COC(=O)c1ccc(NC(=O)C(C)N2C(=O)c3ccccc3C2=O)cc1 (centres undefined),3.93,–
Cc1ccc(-c2csc(NC(=O)c3cnccn3)n2)cc1C,0.726,–
COc1ccc(C(=O)NNC(=O)c2cnccn2)cc1[N+](=O)[O-],-11.7,–
CN1CCN(c2ccc(CNS(=O)(=O)c3cccc(F)c3)cc2)CC1,4.18,–
CN1CCN(CC#CCC2(O)c3ccccc3-c3ccccc32)CC1,-5.97,–
CCOC(=O)CC1=CC(=O)Nc2ccccc2N1,1.21,–
Cn1c(CC2Sc3ccccc3NC2=O)nnc1SCC(=O)c1ccc(Cl)cc1 (centres undefined),–,3.98 µM (active)
Cc1cccc(C(=O)NCC(=O)OCC(=O)N2CC3(C)CC2CC(C)(C)C3)c1 (centres undefined),3.13,–
C#CCOCCOCCOCCNc1nc(N2CCN(C(=O)[C@H](CCC(=O)O)n3cc(C(N)CO)nn3)CC2)nc(N2CCN(C(=O)[C@H](Cc3ccc(O)cc3)n3cc(C(N)[C@H](C)CC)nn3)CC2)n1 (some centres undefined),-1.39,–
CCN(CC)CCNc1nc(-c2ccc(OC(F)F)cc2)c(C)s1,-2.65,–
O=C(NC(=S)Nc1cc(C(F)(F)F)ccc1N1CCOCC1)c1ccc(-c2cccc(Cl)c2)o1,-8.4,–
CCc1nnc(NC(=O)c2cccc(S(=O)(=O)N(C)c3ccc(OC)cc3)c2)s1,5.68,–
Cc1ccc(NC(=O)O[C@@H]2C(=O)c3cc(Br)ccc3O[C@H]2c2ccc3c(c2)OCO3)cc1Br,-1.23,–
COc1ccc(-n2c(C)nn(CC3CC3)c2=O)cc1,-1.71,–
C=CCNC(=O)CSc1nc2sc(C)c(C)c2c(=O)[nH]1,-3.38,–
Cc1ccc(C)c(NC(=O)C2CCCN2C(=O)OC(C)(C)C)c1 (centres undefined),-11.1,–
COc1ccc(OC)c(Cc2nnc(CCC(=O)NC3CCCC3)o2)c1,-0.804,–

Compound,"activity, negative = inhibition [%]",Potency
O=C(c1cc(-c2ccccc2O)on1)N1CCCC1,-10.4,–
Cc1ccccc1NC(=O)NNC(=O)OC(C)(C)C,-0.0746,–
COCCn1c(C)cc(C2=NNC(=Nc3ccc(F)cc3)SC2)c1C,–,10 µM (active)
CC1=C(/C=C/C(C)=C/C=C/C(C)=C/C=C/C=C(C)/C=C/C=C(C)/C=C/C(=O)[C@]2(C)C[C@@H](O)CC2(C)C)C(C)(C)C[C@H](O)C1,-2.21,–
S=C(NNC(=S)NC1CC2C=CC1C2)NC1CC2C=CC1C2 (centres undefined),–,12.6 µM (active)
O=C(CN1C(=O)CCC1=O)Nc1ccc(S(=O)(=O)N2CCOCC2)cc1,9.11,–
C/C(CC(=O)Nc1ccc(C)cc1C)=N\NC(=O)C(C)C,5.05,–
CC1=C(C)CC(C(=O)NC(C)CCc2ccccc2)C(C(=O)O)C1 (centres undefined),-0.644,–
Cc1ccc(NC(=O)c2ccc(Oc3ncccn3)cc2)cc1,4.07,–
CCC(=O)c1ccc(OCC(O)CN2CC(C)OC(C)C2)cc1 (centres undefined),-13.7,–
O=C1C=CC(=O)N1c1ccc(N2CCCCC2)cc1,–,0.251 µM (active)
COc1cccc2c(N/N=C/c3ccco3)cc(C)nc12,-13.1,–
CC[C@H](C)[C@@H](NC(=O)O[C@@H]1C(=O)c2cc(OC)ccc2O[C@H]1c1cccc(OC)c1)C(=O)OC,0.104,–
O=C(CSc1nc2ccccc2[nH]1)c1cccs1,4.01,–
CC(N)(C(=O)O)c1ccc(-c2nn[nH]n2)cc1 (centres undefined),-9.71,–
Cc1cc(C(=O)OC(C)C(=O)Nc2cccc(S(=O)(=O)N3CCOCC3)c2)c(C)o1 (centres undefined),-9.99,–
OC(CN=c1sc2ccccc2n1CC(O)COc1ccccc1)COc1ccccc1 (centres undefined),–,2.82 µM (active)
O=c1c(Cl)c(NC2CC2)cnn1-c1ccccc1,3.08,–
COc1ccc2c(c1)CCc1c(C(=O)Nc3c(C)n(C)n(-c4ccccc4)c3=O)noc1-2,-2.21,–
COc1ccccc1C1C(C#N)=C(N)Oc2c1c(-c1ccccc1)nn2-c1ccccc1 (centres undefined),1.85,–
O=C1NC(c2ccc(-c3ccccc3[N+](=O)[O-])o2)C(C(=O)c2ccc(Cl)cc2)C(O)(C(F)(F)F)N1 (centres undefined),–,20 µM (active)
